Consider 38 compounds from PubChem BioAssay (Tox21).

Structures are written as SMILES. Results filed as inconclusive are left out. A number with no mark means an inactive call. The source made the active and inactive calls. Unless noted, calls come from the whole dose curve; as a rule, active = well fitted cell-killing curve with a large enough effect in the repeat runs; inconclusive = weak or mixed curves, or effect the other way; inactive = flat fitted curve, though single readings scatter.
% is set by controls: 0 for no effect and ±100 for the full control effect; potency is the fitted concentration of half-maximal effect.

Chain of Estrogen receptor beta (Homo sapiens) (Q92731 whole entry, looked up): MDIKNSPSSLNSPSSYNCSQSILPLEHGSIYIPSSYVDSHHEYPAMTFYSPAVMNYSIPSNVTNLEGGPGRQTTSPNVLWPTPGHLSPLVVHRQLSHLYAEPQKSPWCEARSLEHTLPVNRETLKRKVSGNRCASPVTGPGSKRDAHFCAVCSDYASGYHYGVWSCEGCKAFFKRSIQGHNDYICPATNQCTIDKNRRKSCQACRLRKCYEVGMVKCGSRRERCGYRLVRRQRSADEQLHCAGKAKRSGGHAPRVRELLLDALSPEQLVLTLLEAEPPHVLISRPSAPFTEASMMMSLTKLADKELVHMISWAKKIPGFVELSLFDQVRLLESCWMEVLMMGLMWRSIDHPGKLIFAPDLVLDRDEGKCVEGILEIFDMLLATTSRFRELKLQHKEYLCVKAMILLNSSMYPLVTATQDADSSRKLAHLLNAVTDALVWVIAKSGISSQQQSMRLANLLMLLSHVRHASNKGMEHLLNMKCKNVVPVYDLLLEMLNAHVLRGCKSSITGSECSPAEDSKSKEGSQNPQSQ

The target in the first test is Estrogen receptor beta (Homo sapiens) (UniProt Q92731). Nature of the test: qHTS assay to identify small molecule antagonists of the estrogen receptor beta (ER-beta) signaling pathway (AID 1259378; active = well fitted inhibition curve with a large enough effect in the signal ratio in the repeat runs, not every such curve was filed as active; the % refers to the signal ratio). The following applies: ER-beta-UAS-bla HEK293T, beta-lactamase FRET ratio, 16 h; series mostly up to 92.4 µM; activity, negative = inhibition: at the top concentration. The method in brief:
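ER-beta-UAS-bla HEK293T (GripTite) cells in 2% charcoal-stripped FBS medium were preincubated 6 hr at 37C, dosed with compound, then stimulated with 1 nM E2 (final) for 16 hr; beta-lactamase reporter read by B/G FRET fluorescence after 2 hr substrate loading.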
A general note: qHTS replaces the single test concentration by a dilution series.
For `CCC1(c2ccccc2)C(=O)NC(=O)NC1=O`, the “activity, negative = inhibition” value is -1.69%.

As for `COC(=O)c1ccccc1S(=O)(=O)NC(=O)Nc1nc(C)cc(C)n1`, the “activity, negative = inhibition” value is 14.9%.

Turning to `COc1cc(OC)nc(NC(=O)NS(=O)(=O)c2ncccc2C(=O)N(C)C)n1`, the “activity, negative = inhibition” value is 17.8%.

For the compound `Clc1cccc(N2CCNCC2)c1`, the “activity, negative = inhibition” value was 8.81% [at 42.5 µM].

Turning to `CCOP(=O)(N=C1SCCS1)OCC`, the “activity, negative = inhibition” value is -4.01%.

With `N#CC(CCc1ccc(Cl)cc1)(Cn1cncn1)c1ccccc1` (centres undefined), the Potency was 30.6 µM (active).

In the case of `COc1cccc2c1cc([N+](=O)[O-])c1c(C(=O)O)cc3c(c12)OCO3`, the Potency is 19.3 µM (active).

Consider `CC(C)(C)C(=O)C(Oc1ccc(Cl)cc1)n1cncn1` (centres undefined), for which the “activity, negative = inhibition” value was -10.2%.

For `CC(=O)CC(c1ccc(Cl)cc1)c1c(O)c2ccccc2oc1=O` (centres undefined), the “activity, negative = inhibition” value is 9.99%.

Regarding `ClC(Cl)C(Cl)Cl`, the “activity, negative = inhibition” value was 8.61%.

Take `COc1cc(OC)nc(NC(=O)NS(=O)(=O)c2ncccc2OCC(F)(F)F)n1`: the “activity, negative = inhibition” value was -8.82%.

Turning to `N#CCNCC#N`, the “activity, negative = inhibition” value is -3.76%.

Consider `CCCSC(=O)Cl`, for which the “activity, negative = inhibition” value was -1.79%.

Take `CCC(Cl)[N+](=O)[O-]` (centres undefined): the “activity, negative = inhibition” value was -1.32%.

Consider `O=[N+]([O-])c1cc(Cl)c(Cl)c(Cl)c1`, for which the “activity, negative = inhibition” value was -2.85%.

Regarding `Nc1cc2c3c(c1)C(c1ccccc1)=N[C@@H](NC(=O)c1cccnc1)C(=O)N3CC2`, the “activity, negative = inhibition” value was 7.28%.

As for `Cc1ncsc1CCCl`, the “activity, negative = inhibition” value is 10.9% [at 42.5 µM].

As to `N#Cc1ccncc1`, the “activity, negative = inhibition” value is 6.74%.

In the case of `CCC(C)n1c(=O)[nH]c(C)c(Br)c1=O` (centres undefined), the “activity, negative = inhibition” value was -0.347%.

For the compound `Fc1ccc(C2(Cn3cncn3)OC2c2ccccc2Cl)cc1` (centres undefined), the Potency was 30.6 µM (active).

Tested on in the next test: not listed separately
Briefly: qHTS assay to identify small molecule agonists of the androgen receptor (AR) signaling pathway in the presence of an antagonist - cell viability counter screen (AID 1259379).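 For activity change, negative = cytotoxicity: MDA-kb2 human breast cancer cells carrying an MMTV luciferase reporter.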 Note: nearly all actives have a fitted effect of over 25% in size. The following applies: MDA-kb2 viability, CellTiter-Fluor, 16 h; series mostly up to 92.4 µM; activity change, negative = cytotoxicity: at the top concentration. The method in brief:
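MDA-kb2 human breast carcinoma cells (stable MMTV-luciferase, AR/GR responsive) were seeded 3,000 cells/well, pre-incubated 5 hr at 37C without CO2, then given 3.0uM nilutamide and compounds at 15 concentrations for 16 hr. Viability was read by CellTiter-Fluor fluorescence.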
As for `CNC(=O)Oc1ccc(N(C)C)c(C)c1`, the “activity change, negative = cytotoxicity” value is -9.88%.

As for `CCC1(c2ccccc2)C(=O)NC(=O)NC1=O`, the “activity change, negative = cytotoxicity” value was -0.653%.

Regarding `COC(=O)c1ccccc1S(=O)(=O)NC(=O)Nc1nc(C)cc(C)n1`, the “activity change, negative = cytotoxicity” value is 2.31%.

`COc1cc(OC)nc(NC(=O)NS(=O)(=O)c2ncccc2C(=O)N(C)C)n1`: the “activity change, negative = cytotoxicity” value is 0.176%.

Consider `ClCC(Cl)Cl`, for which the “activity change, negative = cytotoxicity” value is 0.038%.

For the compound `Clc1cccc(N2CCNCC2)c1`, the “activity change, negative = cytotoxicity” value is 1.12% [at 42.5 µM].

As to `CCOP(=S)(OCC)SCSP(=S)(OCC)OCC`, the “activity change, negative = cytotoxicity” value was -0.404%.

Turning to `COc1cc2c(cc1OC)[C@@]13CCN4CC5=CCO[C@H]6CC(=O)N2[C@H]1[C@H]6[C@H]5C[C@H]43`, the “activity change, negative = cytotoxicity” value was 0.346%.

Regarding `CCS(=O)(=O)CCSP(=O)(OC)OC`, the “activity change, negative = cytotoxicity” value is -7.19%.

`O=C1CN2CCOC2(c2ccccc2Cl)c2cc(Cl)ccc2N1` (centres undefined): the “activity change, negative = cytotoxicity” value was 3.47% [at 42.5 µM].

As for `CCOP(=O)(N=C1SCCS1)OCC`, the “activity change, negative = cytotoxicity” value is -0.407%.

`N#CC(CCc1ccc(Cl)cc1)(Cn1cncn1)c1ccccc1` (centres undefined): the Potency was 48.6 µM (active).

For the compound `COc1cccc2c1cc([N+](=O)[O-])c1c(C(=O)O)cc3c(c12)OCO3`, the Potency was 48.6 µM (active).

Turning to `CC(C)(C)C(=O)C(Oc1ccc(Cl)cc1)n1cncn1` (centres undefined), the “activity change, negative = cytotoxicity” value is -0.0281%.

On to `CC(=O)CC(c1ccc(Cl)cc1)c1c(O)c2ccccc2oc1=O` (centres undefined), for which the “activity change, negative = cytotoxicity” value was -11.4%.

As for `CC(=O)C(Cl)Cl`, the “activity change, negative = cytotoxicity” value was 0.563%.

On to `ClC(Cl)C(Cl)Cl`, for which the “activity change, negative = cytotoxicity” value was -0.526%.

As for `COc1cc(OC)nc(Sc2cccc(Cl)c2C(=O)O)n1`, the “activity change, negative = cytotoxicity” value was 1.33%.

For the compound `COc1cc(OC)nc(NC(=O)NS(=O)(=O)c2ncccc2OCC(F)(F)F)n1`, the “activity change, negative = cytotoxicity” value was 3.99%.

In the case of `[O]=[Cd]`, the “activity change, negative = cytotoxicity” value is -0.745%.

As to `C=CCC1=C(C)[C@@H](OC(=O)[C@@H]2[C@@H](C=C(C)C)C2(C)C)CC1=O`, the Potency is 48.6 µM (active).

On to `N#CCNCC#N`, for which the “activity change, negative = cytotoxicity” value was 1.03%.

`CCCSC(=O)Cl`: the “activity change, negative = cytotoxicity” value was 0.377%.

Consider `CCC(Cl)[N+](=O)[O-]` (centres undefined), for which the “activity change, negative = cytotoxicity” value was 2.29%.

On to `O=[N+]([O-])c1cc(Cl)c(Cl)c(Cl)c1`, for which the Potency was 54 µM (active).

`Nc1cc2c3c(c1)C(c1ccccc1)=N[C@@H](NC(=O)c1cccnc1)C(=O)N3CC2`: the “activity change, negative = cytotoxicity” value was -10.2%.

Turning to `CC(C)NCC(O)c1ccc(N)c(C#N)c1` (centres undefined), the “activity change, negative = cytotoxicity” value is -3.41% [at 42.5 µM].

In the case of `Cc1cc(C)nc(Nc2ccccc2)n1`, the “activity change, negative = cytotoxicity” value was 0.0695%.

For the compound `C(CCOCC1CO1)COCC1CO1` (centres undefined), the “activity change, negative = cytotoxicity” value was -0.639%.

`Cc1ncsc1CCCl`: the “activity change, negative = cytotoxicity” value is 2.65% [at 42.5 µM].

Consider `CNC(=O)Oc1cccc(C(C)C)c1`, for which the “activity change, negative = cytotoxicity” value was -0.226%.

Turning to `N#Cc1ccncc1`, the “activity change, negative = cytotoxicity” value was -0.0435%.

For the compound `CCC(C)n1c(=O)[nH]c(C)c(Br)c1=O` (centres undefined), the “activity change, negative = cytotoxicity” value is 1.07%.

Consider `Fc1ccc(C2(Cn3cncn3)OC2c2ccccc2Cl)cc1` (centres undefined), for which the “activity change, negative = cytotoxicity” value was -11.4%.

For the compound `O=C(Oc1ccc(Br)cc1)N1CCN2CCC1CC2`, the “activity change, negative = cytotoxicity” value was 2.26%.

For `CCOP(=S)(OCC)Oc1nc(Cl)n(C(C)C)n1`, the “activity change, negative = cytotoxicity” value was 1.64%.

Take `CC(=O)CCc1ccc2c(c1)OCO2`: the “activity change, negative = cytotoxicity” value was 1.85%.

Tested on in another test: not listed separately
Briefly: qHTS assay to identify small molecule agonists of the estrogen receptor beta (ER-beta) signaling pathway - cell viability counter screen (AID 1259380). Note: nearly all actives have a fitted effect of over 30% in size. The note with it: ER-beta-bla HEK293T viability, CellTiter-Glo luminescence, 16 h; series mostly up to 92.4 µM; activity change, negative = cytotoxicity: at the top concentration. The method in brief:
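ER-beta-UAS-bla HEK293T cells in medium with 2% charcoal-stripped FBS were preincubated 6 hr at 37C, dosed with compound in DMSO for 16 hr, then after the bla read, CellTiter-Glo was added for 30 min at room temperature; luminescence recorded.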
Regarding `CNC(=O)Oc1ccc(N(C)C)c(C)c1`, the “activity change, negative = cytotoxicity” value was 2.66%.

Consider `CCC1(c2ccccc2)C(=O)NC(=O)NC1=O`, for which the “activity change, negative = cytotoxicity” value was 9.2%.

Turning to `COC(=O)c1ccccc1S(=O)(=O)NC(=O)Nc1nc(C)cc(C)n1`, the “activity change, negative = cytotoxicity” value was 9.6%.

In the case of `COc1cc(OC)nc(NC(=O)NS(=O)(=O)c2ncccc2C(=O)N(C)C)n1`, the “activity change, negative = cytotoxicity” value was 2.33%.

For `ClCC(Cl)Cl`, the “activity change, negative = cytotoxicity” value was 9.37%.

Consider `CCS(=O)(=O)CCSP(=O)(OC)OC`, for which the “activity change, negative = cytotoxicity” value was 7.03%.

As for `O=C1CN2CCOC2(c2ccccc2Cl)c2cc(Cl)ccc2N1` (centres undefined), the “activity change, negative = cytotoxicity” value is -1.66% [at 42.5 µM].

As for `N#CC(CCc1ccc(Cl)cc1)(Cn1cncn1)c1ccccc1` (centres undefined), the Potency was 68.6 µM (active).

Consider `COc1cccc2c1cc([N+](=O)[O-])c1c(C(=O)O)cc3c(c12)OCO3`, for which the Potency was 48.6 µM (active).

Take `CC(C)(C)C(=O)C(Oc1ccc(Cl)cc1)n1cncn1` (centres undefined): the “activity change, negative = cytotoxicity” value is -3.46%.

Consider `CC(=O)CC(c1ccc(Cl)cc1)c1c(O)c2ccccc2oc1=O` (centres undefined), for which the “activity change, negative = cytotoxicity” value is 0.513%.

Regarding `CC(=O)C(Cl)Cl`, the “activity change, negative = cytotoxicity” value is 0.247%.

On to `ClC(Cl)C(Cl)Cl`, for which the “activity change, negative = cytotoxicity” value is 4.34%.

On to `COc1cc(OC)nc(Sc2cccc(Cl)c2C(=O)O)n1`, for which the “activity change, negative = cytotoxicity” value was 7.32%.

With `[O]=[Cd]`, the “activity change, negative = cytotoxicity” value was -2.62%.

As to `N#CCNCC#N`, the “activity change, negative = cytotoxicity” value is -1.94%.

`CCCSC(=O)Cl`: the “activity change, negative = cytotoxicity” value is -2.48%.

On to `CCC(Cl)[N+](=O)[O-]` (centres undefined), for which the “activity change, negative = cytotoxicity” value was 4.19%.

For `O=[N+]([O-])c1cc(Cl)c(Cl)c(Cl)c1`, the “activity change, negative = cytotoxicity” value was 3.25%.

As to `Nc1cc2c3c(c1)C(c1ccccc1)=N[C@@H](NC(=O)c1cccnc1)C(=O)N3CC2`, the “activity change, negative = cytotoxicity” value is 2.16%.

With `CC(C)NCC(O)c1ccc(N)c(C#N)c1` (centres undefined), the “activity change, negative = cytotoxicity” value was 1.42% [at 42.5 µM].

With `Cc1cc(C)nc(Nc2ccccc2)n1`, the “activity change, negative = cytotoxicity” value was 1.3%.

For the compound `C(CCOCC1CO1)COCC1CO1` (centres undefined), the “activity change, negative = cytotoxicity” value was 4.18%.

Turning to `Cc1ncsc1CCCl`, the “activity change, negative = cytotoxicity” value is 7.51% [at 42.5 µM].

With `C[C@H]1CCC[C@H](O)CCCCCc2cc(O)cc(O)c2C(=O)O1`, the “activity change, negative = cytotoxicity” value was -7.19%.

For `CNC(=O)Oc1cccc(C(C)C)c1`, the “activity change, negative = cytotoxicity” value is -0.105%.

`N#Cc1ccncc1`: the “activity change, negative = cytotoxicity” value is 1.45%.

On to `CCC(C)n1c(=O)[nH]c(C)c(Br)c1=O` (centres undefined), for which the “activity change, negative = cytotoxicity” value is -7.53%.

For `Fc1ccc(C2(Cn3cncn3)OC2c2ccccc2Cl)cc1` (centres undefined), the Potency was 17.2 µM (active).

With `O=C(Oc1ccc(Br)cc1)N1CCN2CCC1CC2`, the “activity change, negative = cytotoxicity” value is -1.07%.

Consider `CCOP(=S)(OCC)Oc1nc(Cl)n(C(C)C)n1`, for which the “activity change, negative = cytotoxicity” value is 1.87%.

As for `CC(=O)CCc1ccc2c(c1)OCO2`, the “activity change, negative = cytotoxicity” value is -2.94%.
